Assay results as given in the supplement of paper PMC9262897, “Low-cost anti-mycobacterial drug discovery using engineered E. coli” (Nature Communications, 2022).
Counter-ions that a name gives are not always drawn. ± gives the standard deviation of the averaged measurements.

test system: E. coli TESEC Mtb Alr; test: growth (OD600 after 10 h); higher = more growth (less inhibition); conditions: arabinose 10000000 nM; compound 0.1 mM; raw OD600 reference: median of DMSO wells […], cell-free background 0.052
Protocol: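 TESEC Mtb Alr E. coli (ΔaraC ΔtolC ΔentC Δalr ΔdadX, arabinose-inducible Mtb Alr) or the Alr+ wild-type control strain, grown in defined M9-fructose medium without D-alanine in 96-well plates with Prestwick library compounds at 0.1 mM and 1% DMSO. Low Alr induction is 0.1 µM arabinose and high induction is 10 mM arabinose.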

Structure (SMILES)	growth
CN(C)CCc1c[nH]c2ccc(Cn3cncn3)cc12 [Rizatriptan benzoate]	0.34 ± 0.0085
COc1ccc(CCN(C)CCCC(C#N)(c2ccc(OC)c(OC)c2)C(C)C)cc1OC (centres undefined) [Verapamil hydrochloride]	0.258 ± 0.014
CC1=C(/C=C/C(C)=C/C=C/C(C)=C\C(=O)O)C(C)(C)CCC1 [Isotretinoin]	0.251 ± 0.014
CCCOc1cc(N)ccc1C(=O)OCCN(CC)CC [Propoxycaine hydrochloride]	0.361 ± 0.015
CO/N=C(\C(=O)N[C@@H]1C(=O)N2C(C(=O)O)=C(COC(C)=O)CS[C@H]12)c1csc(N)n1 [Cefotaxime sodium salt]	0.0529 ± 0.0023
Clc1ccc(Cn2c(CN3CCCC3)nc3ccccc32)cc1 [Clemizole hydrochloride]	0.185 ± 0.055
COc1ccccc1N1CCN(CCCCNC(=O)c2ccc3ccccc3c2)CC1	0.181 ± 0.024
CC[C@H](c1ccc(O)cc1)[C@@H](CC)c1ccc(O)cc1 [Hexestrol]	0.05173 ± 0.0004
Cc1cc(N)c2ccccc2[n+]1CCCCCCCCCC[n+]1c(C)cc(N)c2ccccc21 [Dequalinium dichloride]	0.0648 ± 0.0024
Clc1ccc(Nc2nnc(Cc3ccncc3)c3ccccc23)cc1 [Vatalanib]	0.0605 ± 0.0043
NNc1nncc2ccccc12 [Hydralazine hydrochloride]	0.304 ± 0.018
NC(Cc1cc(I)c(Oc2cc(I)c(O)c(I)c2)c(I)c1)C(=O)O (centres undefined) [Thyroxine (L)]	0.359 ± 0.019
Cc1onc(-c2c(F)cccc2Cl)c1C(=O)N[C@@H]1C(=O)N2[C@@H]1SC(C)(C)[C@@H]2C(=O)O [Flucloxacillin sodium]	0.33 ± 0.021
C[C@H](N[C@@H](CCc1ccccc1)C(=O)O)C(=O)N1CCC[C@H]1C(=O)O [Enalaprilat dihydrate]	0.308 ± 0.022
COCCOC(=O)C1=C(C)NC(C)=C(C(=O)OC/C=C/c2ccccc2)C1c1cccc([N+](=O)[O-])c1 (centres undefined) [Cilnidipine]	0.253 ± 0.026
CCCNCC(O)COc1ccccc1C(=O)CCc1ccccc1 (centres undefined) [Propafenone hydrochloride]	0.285 ± 0.0058
Cn1nnc2c(C(N)=O)ncn2c1=O [Temozolomide]	0.35 ± 0.01
CCc1nn(CCCN2CCN(c3cccc(Cl)c3)CC2)c(=O)n1CCOc1ccccc1 [Nefazodone HCl]	0.0515 ± 0.001
CC(=O)OCC(=O)[C@@]12OC3(CCCC3)O[C@@H]1C[C@H]1[C@@H]3CCC4=CC(=O)C=C[C@]4(C)[C@@]3(F)[C@@H](O)C[C@@]12C [Amcinonide]	0.304 ± 0.0053
COc1ccccc1O [Guaiacol]	0.356 ± 0.009

Structure (SMILES)	growth
C(=C\c1ccccc1)/CN1CCN(C(c2ccccc2)c2ccccc2)CC1 [Cinnarizine]	0.375 ± 0.0072
CCN(CC)C(C)CN1c2ccccc2Sc2ccccc21 (centres undefined) [Ethopropazine hydrochloride]	0.333 ± 0.014
CC(CCc1ccccc1)NCC(O)c1ccc(O)c(C(N)=O)c1 (centres undefined) [Labetalol hydrochloride]	0.321 ± 0.016
CN(Cc1cnc2nc(N)nc(N)c2n1)c1ccc(C(=O)N[C@@H](CCC(=O)O)C(=O)O)cc1 [Methotrexate]	0.126 ± 0.0066
NS(=O)(=O)c1cc2c(cc1Cl)NC(CC1CCCC1)NS2(=O)=O (centres undefined) [Cyclopenthiazide]	0.356 ± 0.0061
CC1(C)NC(=O)N(c2ccc([N+](=O)[O-])c(C(F)(F)F)c2)C1=O [Nilutamide]	0.295 ± 0.017
CC(=O)O[C@H]1C[C@@H]2CC[C@@H]3[C@H](CC[C@@]4(C)[C@H]3C[C@H]([N+]3(C)CCCCC3)[C@@H]4OC(C)=O)[C@@]2(C)C[C@@H]1N1CCCCC1 [Vecuronium bromide]	0.0791 ± 0.0096
Clc1ccc(C(Cn2ccnc2)OCc2csc3c(Cl)cccc23)c(Cl)c1 (centres undefined) [Sertaconazole nitrate]	0.123 ± 0.0052
Cn1c(=O)c2c(ncn2C)n(C)c1=O [Caffeine]	0.369 ± 0.006
C[N+]1(C)CCC(OC(=O)C(O)(c2ccccc2)C2CCCC2)C1 (centres undefined) [Glycopyrrolate]	0.335 ± 0.014
Clc1cccc(Cl)c1NC1=NCCN1 [Clonidine hydrochloride]	0.375 ± 0.017
Cc1cc(O)c(C(=O)N[C@@H](C(=O)N[C@@H]2C(=O)N3C(C(=O)O)=C(CSc4nnnn4C)CS[C@H]23)c2ccc(O)cc2)cn1 [Cefpiramide]	0.3403 ± 0.00045
C#C[C@]1(O)CC[C@H]2[C@@H]3CCC4=C(CCC(=O)C4)[C@H]3CC[C@@]21C [Norethynodrel]	0.17 ± 0.018
Nc1ccc(O)c(C(=O)O)c1 [Mesalamine]	0.363 ± 0.011
CSc1ccc2c(c1)C(N1CCN(C)CC1)Cc1ccccc1S2 (centres undefined) [Methiothepin maleate]	0.0516 ± 0.00053
N[C@@H]1CONC1=O [D-cycloserine]	0.328 ± 0.015
Clc1ccc(COC(Cn2ccnc2)c2ccc(Cl)cc2Cl)c(Cl)c1 (centres undefined) [Miconazole]	0.083 ± 0.0044
CC(C)OC(=O)CCC/C=C\C[C@@H]1[C@@H](CC[C@@H](O)CCc2ccccc2)[C@H](O)C[C@@H]1O [Latanoprost]	0.0658 ± 0.011
CC(NCCc1ccc(O)cc1)C(O)c1ccc(O)cc1 (centres undefined) [Ritodrine hydrochloride]	0.36 ± 0.019
